# Assay results taken from PMC5540273 (PLoS ONE, 2017).
# System: BLK
# 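Note: kd values determined as follow-up on hits from a single-replicate KINOMEscan panel screen.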
row,SMILES,Kd
1,Cl.NC(=O)c1cccc(Nc2nccc(Nc3ccc(Oc4cccc(Cl)c4)c(Cl)c3)n2)c1 [GW659008],2.6 µM
2,COc1cc2nccc(Nc3ccc(NC(=O)c4ccc(C)cc4)c(O)c3)c2cc1OC.Cl [GW440132],0.23 µM
3,Cc1ccc(C(=O)Nc2ccc(Nc3ccnc4cc(-c5ccccn5)ccc34)cc2O)cc1.Cl [GW440146],0.063 µM

# System: BRAF
row,SMILES,Kd
1,Cl.O=C(Nc1cccc(-c2nn3ncccc3c2-c2ccnc(Nc3cccnc3)n2)c1)c1c(F)cccc1F [GSK312879],0.062 µM
2,COC(=O)c1c(-c2ccccc2)c2cc(C(=O)O)ccc2c(=O)n1Cc1ccccc1,0.05 µM
3,Cc1cccc(-c2nc(-c3ccc(S(C)(=O)=O)cc3)sc2-c2ccnc(NCCc3ccccc3)c2)c1,0.081 µM
4,CC(=O)Nc1nc2cnc(Nc3cc(NC(=O)c4cccc(CCC#N)c4)ccc3C)nc2s1,> 10 µM
5,CN(C)CCN(C)C(=O)c1cc(-c2ccncc2)c(-c2ccc(Cl)c(O)c2)o1.Cl.Cl [SB-710397],0.045 µM
6,COC(=O)c1c(-c2ccccc2)c2cc(OC)ccc2c(=O)n1Cc1ccccc1,0.061 µM

# System: BRSK1
row,SMILES,Kd
1,CS(=O)(=O)c1ccc(-c2c(-c3ncn[nH]3)sc(N3CCOCC3)c2C#N)cc1,> 10 µM
2,O=C(Nc1n[nH]c2nc(-c3nccs3)c(Br)cc12)C1CCCC1 [SB-742609],0.43 µM
3,Cc1ccc(NC(=O)Nc2cc(C(C)(C)C)nn2-c2ccccc2)cc1 [GSK1014915],> 10 µM
4,CCn1c(-c2ccccn2)nc2cnccc21 [SB-736398],> 10 µM
5,O=C(Nc1n[nH]c2nc(-c3nccs3)c(Br)cc12)C1CC1 [SB-742251],0.23 µM
6,Cc1ccc(NC(=O)Nc2cccc(Cl)c2)cc1-c1ccc(C(=O)Nc2ccncc2)cc1 [GSK1398468],> 10 µM

# System: BRSK2
row,SMILES,Kd
1,COc1ccccc1CNC(=O)c1cc(C(=O)c2ccccc2C)c[nH]1 [GSK364507],> 10 µM
2,O=C(Nc1n[nH]c2nc(-c3nccs3)c(Br)cc12)C1CCCC1 [SB-742609],0.33 µM
3,O=C(Nc1n[nH]c2nc(-c3nccs3)c(Br)cc12)C1CC1 [SB-742251],0.14 µM

# System: CAMK1G
row,SMILES,Kd
1,CN1C(=O)C(Nc2ccc(Cl)c(C(=O)O)c2)=C(c2ccc(Cl)cc2)C1=O [SB-404290],> 10 µM
2,Cc1cc(-c2ccc3c(c2)CC[C@@H](N[C@@H](C)c2ccccc2)C3)cnc1N.Cl [GW412617],> 10 µM
3,Cc1cccc(-c2nc(C)cc(Nc3ccncc3)n2)n1 [GSK257997],> 10 µM
4,O=C(Nc1n[nH]c2cc(-c3cccc(F)c3F)ccc12)C1CC1 [SB-733894],> 10 µM

# System: T1, CDC2L1
# T1 construct: gene CDK11B
row,SMILES,Kd
1,O=C(Nc1n[nH]c2nc(-c3nccs3)c(Br)cc12)C1CCCC1 [SB-742609],> 10 µM
2,Cc1cccc(-c2nc(C)cc(Nc3ccncc3)n2)n1 [GSK257997],> 10 µM
3,CS(=O)(=O)c1ccc(-c2nc3n(c2-c2ccncc2)CCC3)cc1 [SKF-105942],> 10 µM

# System: CDK9
row,SMILES,Kd
1,O=C(Nc1n[nH]c2nc(-c3nccs3)c(Br)cc12)C1CCCC1 [SB-742609],2.5 µM
2,Cc1cccc(-c2nc(C)cc(Nc3ccncc3)n2)n1 [GSK257997],> 10 µM
3,CS(=O)(=O)c1ccc(-c2nc3n(c2-c2ccncc2)CCC3)cc1 [SKF-105942],> 10 µM
